These results are taken from PubChem BioAssay AID932 (The Scripps Research Institute Molecular Screening Center, 2007).

In all, about 200,000 compounds went through this assay and about 5,100 (2.5%) were called active. What follows is part of a selection rich in actives, with near analogues and random picks from the rest. A number with no mark means an inactive call.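 The calls were made as follows: active = activation above the screen-wide mean activation plus 3 SD (cut at about 130% in these data); inactive = the rest.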 Where a SMILES comes first, the peptide text is derived from it. The star is where a group is joined. OPac = O=C(CO*)c1ccccc1; Bz = O=C(c1ccccc1)*

This experiment is described as follows: potentiators of IFN-gamma driven STAT1 reporter – cell-based, HTS, luciferase reporter, primary screen (AID 932).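 Also: raw ratio to IFN-gamma control signal so 100% means no change and 0% no light.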 The note with it: NIH 3T3 STAT1-luciferase reporter, luminescence, at 5.5 µM, hits give high values, 100% = IFN-gamma alone, no compound.
For `c1csc(-c2nc(-c3ccncc3)no2)c1`, the activation (% of control) was 130% (active). To `CCOC(=O)N1CCN(c2cc(C)c([N+](=O)[O-])cc2F)CC1` belongs 77.6%. To `CCOC(=O)C1(CCOC)CCN(Cc2ccc(C(=O)OC)cc2)CC1` belongs 106%; to `CC(=O)Nc1ccc(S(=O)(=O)Oc2ccc(/C=N/N=C3/NC(=O)C(CC(=O)O)S3)cc2)cc1` (stereo unspecified), 97.8%. Turning to `Cc1cc(NC(=O)CSc2nnc(Nc3ccccc3F)s2)no1`, the activation (% of control) was 102%. To `Cc1ccnc(NC(=O)c2ccco2)n1` belongs 101%. To `CC(OC(=O)c1ccc2ccccc2n1)C(=O)c1ccccc1` (stereo unspecified) belongs 138% (active); to `O=C(CNC(=O)c1ccccc1)NCC(=O)OCC(=O)c1ccccc1` (Bz-Gly-Gly-OPac), 101%; to `COc1ccc(S(=O)(=O)N2CCCCCC2)cc1C(=O)OCC(=O)Nc1cc(C)on1`, 97%. As for `Cc1ccc(/C=C/C(=O)Nc2cc(S(=O)(=O)N3CCCCCC3)ccc2OCC(F)(F)F)o1`, the figure is 139% (active); as for `O=C(COC(=O)CC1CC2CCC1C2)NC(=O)NC1CCCC1` (stereo unspecified), 101%; as for `COc1ccc(NC(=O)c2ccc(C#CC(C)(C)O)cc2)cc1`, 106%.

For `CC1COc2ccccc2N1C(=O)c1cccnc1Cl` (stereo unspecified), the activation (% of control) was 98.3%.

Regarding `O=C(N/N=C\c1ccc(Br)cc1)c1ccc(Cn2cccn2)o1`, the activation (% of control) was 118%. For `Cc1ccc(NC(=O)Cn2c(=O)n(CCC(=O)NC3CCN(Cc4ccccc4)CC3)c(=O)c3ccccc32)cc1`, the activation (% of control) is 101%. As for `O=c1c2c(nc3n1CCCCC3)sc1c(O)cccc12`, the activation (% of control) is 104%. Turning to `C=CCn1c(COc2ccc(F)cc2)nnc1SCC(=O)Nc1cccc(S(N)(=O)=O)c1`, the activation (% of control) is 97.8%. To `COC(=O)C1=C(C(=O)OC)C(c2cc([N+](=O)[O-])ccc2O)c2sc(=O)[nH]c2S1` (stereo unspecified) belongs 98.4%; to `COc1ccc(-c2csc(Nc3ccc(O)cc3)n2)cc1`, 110%. To `CC(=O)c1sc(N/N=C\c2ccc(C)cc2)nc1C` belongs 166% (active); to `COc1cc(OC)cc(-c2nc(=S)n3ccsc3n2)c1`, 108%; to `COc1cc(NC(=O)CSc2nnc3ccc(-c4ccncc4)nn23)cc(OC)c1`, 104%. To `Cc1cc(C)cc(N(CC(=O)NCCSCc2ccco2)S(C)(=O)=O)c1` belongs 102%; to `COc1cccc(/C=N/NC(=O)C(=O)N2CCCC2)c1`, 99%. Take `CC(NC(=O)COC(=O)c1ccc2c(c1)OCO2)c1ccccc1` (stereo unspecified): the activation (% of control) is 102%. `O=C(COc1ccccc1[N+](=O)[O-])NC1CC1`: the activation (% of control) is 92.9%. With `CCOc1ccc2cc(C#N)c(SCC(=O)OC)nc2c1`, the activation (% of control) was 150% (active).

For `Cc1c(C(N)=O)sc2ncn(CCOc3ccccc3)c(=O)c12`, the activation (% of control) is 116%. As for `Cc1ccc2nc(SCc3cn4c(C)cc(C)nc4n3)[nH]c2c1`, the figure is 96.4%; as for `CC(=O)Nc1cccc(-c2csc(Nc3cccc(C)n3)n2)c1`, 175% (active); as for `O=C(/C=C/c1ccc(Cl)cc1)Nc1ccc(S(=O)(=O)Nc2ncccn2)cc1`, 107%.

Turning to `COc1ccc(NC(=S)NCCNC(C)=O)cc1`, the activation (% of control) was 103%. To `Cc1cccc(NC(=O)c2ccc3nsnc3c2)c1C` belongs 104%. As for `CC(=O)c1cnc(SCC(=O)O)nc1C`, the figure is 108%; as for `C=C(C)CSc1nc(N)c2c3c(sc2n1)CCC3`, 135% (active); as for `Cc1oc2cc([N+](=O)[O-])c(O)c([N+](=O)[O-])c2c1C(=O)c1ccc(Br)cc1`, 94%. To `Cc1nc2cc(NC(=O)NCc3ccccc3)ccc2o1` belongs 111%; to `CC(=O)c1sc(N/N=C/c2ccc(C(C)C)cc2)nc1C`, 158% (active); to `Cc1ccc(Cc2nc(-c3cccc(C)c3)no2)cc1`, 115%.

Consider `CCOc1cc(/C=N/O)ccc1OCc1ccccc1F`, for which the activation (% of control) was 104%.

Consider `Nc1ncc(-c2cc3ccccc3oc2=O)s1`, for which the activation (% of control) was 166% (active).

Regarding `O=C(Nc1ccc(Cl)cc1)c1ccsn1`, the activation (% of control) is 145% (active).

Consider `CCOC(=O)c1ccc(NC(=O)c2cc(=O)[nH]c3ccccc23)cc1`, for which the activation (% of control) was 102%. As for `Cc1cc(O)ccc1-c1cnc2ccccc2n1`, the figure is 108%.

Consider `CC(C)(C)C1CCc2c(sc3nc(SCC(N)=O)nc(N)c23)C1` (stereo unspecified), for which the activation (% of control) is 123%. As for `c1ccc(CCc2nc(-c3ccncc3)no2)cc1`, the figure is 117%; as for `CCOc1ccc(OCc2cccc(C(=O)N(CC)CC)c2)cc1`, 43.9%; as for `O=C1C(C=NCC2CCCO2)=C(O)c2ccccc21` (stereo unspecified), 137% (active). As to `O=C(/C=C/c1ccc2c(c1)OCO2)NCc1ccc(F)cc1`, the activation (% of control) is 101%. To `O=C(O)Cc1ccc(NC(=O)c2cccs2)cc1` belongs 89.8%. For `CN(C)/C=C(/C(=O)c1ccc(F)cc1)S(=O)(=O)c1ccc(F)cc1`, the activation (% of control) is 106%. As for `Oc1ccc(-c2csc(Nc3cccnc3)n2)cc1`, the figure is 110%. As for `Cc1ccc(/C=N/NC(=O)CSc2nc3ccccc3o2)cc1`, the figure is 111%; as for `O=C(CSCc1cccs1)N1CCCC1`, 129% (active); as for `CC(=O)Cc1nsc(NC(=O)c2csc3c2CCCC3)n1`, 102%. To `O=C(Nc1ccncc1)c1c(F)cccc1F` belongs 105%; to `C/C(=N\Nc1nc(Nc2ccccc2)nc(N2CCOCC2)n1)c1cccs1`, 92.8%; to `COc1ccc(/C=N/Nc2nc3ccccc3c(=O)[nH]2)cc1`, 155% (active).

For `COc1ccc(C(=O)Nc2nc(-c3ccc(S(=O)(=O)N4CCOCC4)cc3)cs2)cc1`, the activation (% of control) is 85.1%.

With `CS(=O)(=O)n1nc(-c2ccccc2)nc1NCc1ccco1`, the activation (% of control) was 102%. To `CCOc1cc(NC(=S)NCc2ccco2)c(OCC)cc1NC(=O)c1ccco1` belongs 94.2%. Regarding `Cc1ccc(C(=O)NC(=S)Nc2ccccc2C)cc1`, the activation (% of control) was 130% (active). To `CN(C)c1ccc(C=NCCc2ccc(S(N)(=O)=O)cc2)cc1` belongs 101%; to `COc1ccc(C2Nc3ccccc3C(=O)N2c2ccc(F)cc2)cc1Cn1nnc2ccccc21` (stereo unspecified), 103%; to `CCCn1c(SCC(=O)Nc2ccc(C)c(S(=O)(=O)N3CCOCC3)c2)n[nH]c1=O`, 90.6%. To `COc1cc(SC)ccc1C(=O)Nc1nc(C)cs1` belongs 12.9%. As for `COC(=O)c1sccc1NC(=O)c1csc2c1CCCC2`, the figure is 106%. For the compound `COc1ccc(/C=N/NC(=O)C(C)N(c2ccc(OC)cc2)S(C)(=O)=O)cc1` (stereo unspecified), the activation (% of control) is 100%. As for `CCCC/C(C)=N/NC(=O)NC1CCCCC1`, the figure is 102%; as for `CNC(=O)c1ccc(NC(=O)c2cccc(C(F)(F)F)c2)cc1`, 98.4%. To `Brc1ccc2nc(N3CCCC3)sc2c1` belongs 134% (active).

Take `COc1ccc(/C=C2/SC(=O)N(CCCCCC(=O)Nc3ccccc3C(=O)O)C2=S)cc1`: the activation (% of control) is 102%. To `CCc1nnc(NC(=O)CSc2nc(SC)ns2)s1` belongs 101%; to `Clc1ccc(-c2ncc3ccccn23)c(Cl)c1`, 112%; to `CCC(=O)Nc1ccc(C(=O)Nc2cc(C)on2)cc1`, 107%. As for `CCn1c(CNS(=O)(=O)c2ccc(Cl)cc2)n[nH]c1=S`, the figure is 94.3%; as for `Cc1ccccc1Nc1nc(N)nc(CSc2ccccc2)n1`, 183% (active); as for `CNC(=O)/C(C#N)=C/c1c(F)cccc1Cl`, 82.9%.

For the compound `CCOC(=O)c1ccc(NC2Nc3cc(C)nn3S2)cc1` (stereo unspecified), the activation (% of control) is 102%. As for `CC(=O)c1sc(NC(=O)C2=NN(c3ccccc3)C(=O)CC2)nc1C`, the figure is 98.2%; as for `CN(CC(=O)Nc1ccccc1[N+](=O)[O-])Cc1ccc(Br)cc1`, 97.7%. To `O=C(O)c1ccc2c(c1)C(=O)N(c1ccc(/C=C/C(=O)c3ccccc3)cc1)C2=O` belongs 99.8%; to `Cc1ccc(C(=O)Nc2ccc(C)c(S(=O)(=O)N(C)C)c2)s1`, 141% (active); to `Cc1ccc(S(=O)(=O)NCCN2CCOCC2)cc1C`, 96.1%. As for `COc1ccc2c(c1)CCc1c(C(=O)N3CCCC3)noc1-2`, the figure is 131% (active).

For `CCc1cc2c(=O)c(-c3ccc(F)cc3)c(C(F)(F)F)oc2cc1OCC(=O)O`, the activation (% of control) is 97.7%. To `CCCCOc1ccc(-c2nnc(-c3ccco3)o2)cc1` belongs 130% (active). Consider `Cc1nc(N2CCCCC2)sc1C=O`, for which the activation (% of control) is 96.9%. To `Cc1csc(NC(=O)Nc2ccccc2[N+](=O)[O-])n1` belongs 133% (active); to `Cc1nc2ccc(NC(=O)C(F)(F)F)cc2o1`, 95.8%. As for `CCOc1ccc2nc(SC(CC)C(=O)Nc3cc(C)on3)sc2c1` (stereo unspecified), the figure is 86.5%; as for `Cc1cc(NS(=O)(=O)c2ccc(NC(=O)c3cccc(OC(F)F)c3)cc2)nc(C)n1`, 105%; as for `CCOC(=O)c1c(NC(=S)NC(=O)/C=C/c2cccs2)sc(C)c1C`, 105%.

In the case of `CCOc1nc(-c2ccc(OC)cc2)ccc1-c1noc(-c2cc(OC)c(OC)c(OC)c2)n1`, the activation (% of control) is 102%. As for `O=C(Nc1ccc(C(=O)O)cc1)/C(=C/c1ccc([N+](=O)[O-])cc1)NC(=O)c1ccccc1`, the figure is 94.6%; as for `Cc1cc(C)n(-c2nnc(N3CCN(c4ccccc4)CC3)nn2)n1`, 104%; as for `c1c2c(cc3sc(N4CCCCC4)nc13)OCCO2`, 56.4%. To `Cc1ncc(CC(=O)n2cc(C(=O)c3cc(Cl)ccc3O)cn2)s1` belongs 103%; to `Cc1cc(Cl)ccc1OCc1nc(-c2ccncc2)no1`, 151% (active); to `Cc1ccc(-c2nn(-c3ccccc3)cc2C(=O)Nc2cccc(S(=O)(=O)N3CCOCC3)c2)cc1`, 102%. To `COc1ccc(N2CCN(C(=S)Nc3ccc(S(N)(=O)=O)cc3)CC2)cc1` belongs 89.8%.
